The supplement of paper PMC3334620
Whole data set: some 33,000 sequences, median “E-score (-0.5 to 0.5)” near -0.035, cut for the highest 2% near 0.34. The sample holds the highest values, similar sequences and a random draw of the others, so the mix is not that of the screen.

target: T1, Mot3 (UniProt P54785); assay: PBM E-score (8-mer binding enrichment) (E-score (-0.5 to 0.5)); higher = stronger / more preferred TF binding; conditions: protein concentration: 200 nM; construct: GST-full length
T1 sequence: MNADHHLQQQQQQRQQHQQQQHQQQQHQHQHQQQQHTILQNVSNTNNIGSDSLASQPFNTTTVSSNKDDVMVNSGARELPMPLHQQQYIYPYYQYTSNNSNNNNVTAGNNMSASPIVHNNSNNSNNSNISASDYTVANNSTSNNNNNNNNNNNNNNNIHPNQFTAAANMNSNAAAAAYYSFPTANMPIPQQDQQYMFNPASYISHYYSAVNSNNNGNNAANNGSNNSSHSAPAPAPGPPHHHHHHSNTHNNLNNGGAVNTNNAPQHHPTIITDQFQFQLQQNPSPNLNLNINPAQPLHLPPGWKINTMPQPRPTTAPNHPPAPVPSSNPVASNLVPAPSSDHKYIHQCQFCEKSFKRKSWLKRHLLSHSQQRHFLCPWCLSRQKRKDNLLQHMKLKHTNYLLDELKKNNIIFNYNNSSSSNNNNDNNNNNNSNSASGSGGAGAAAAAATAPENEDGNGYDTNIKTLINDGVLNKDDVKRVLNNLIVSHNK
Protocol: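 Universal 'all 10-mer' protein binding microarrays (Agilent AMADID 015681) probed with GST-tagged S. cerevisiae TFs (full-length or DBD) made by in vitro transcription/translation (PURExpress), about 100-200 nM. Bound TF was detected with fluorescent anti-GST. Each ungapped 8-mer (which stands for itself and its reverse complement) is scored by the PBM enrichment score (E-score), a modified Wilcoxon-Mann-Whitney statistic from -0.5 to +0.5, computed with the Universal PBM Analysis Suite. Scale: above 0.35 generally sequence-specific binding.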

Row | Sequence | PBM E-score
1 | AAGGAAAC | 0.423
2 | GACCTGCA | -0.0447
3 | AGCAGGTA | 0.328
4 | GGGCATCA | -0.23
5 | ATGTACAC | 0.338
6 | GAACCTCA | -0.0997
7 | TCGGCTAA | -0.0724
8 | CCCCACGG | -0.224
9 | TACACGTA | 0.362
10 | AATAGACG | -0.138
11 | CGTGTTCA | 0.273
12 | AAATACAA | 0.281
13 | AAGGCGCG | 0.252
14 | ACGCGCTG | 0.184
15 | AGGCAAGA | 0.477
16 | ACACACGC | 0.174
17 | GACACGAA | 0.145
18 | AACACATA | 0.312
19 | GTATGGAA | -0.156
20 | AATTTACA | 0.382
21 | GCGTAATA | 0.308
22 | CATCTGCA | -0.0636
23 | CTACCAGA | 0.0177
24 | ACACGGTG | 0.335
25 | ACGCCCTG | -0.0695

Row | Sequence | PBM E-score
26 | GCAGGTCC | -0.168
27 | AATAACAT | 0.349
28 | TATAGGAA | 0.412
29 | CTACATAA | 0.228
30 | AACCTGTG | 0.357
31 | AACATTTA | 0.244
32 | ATAGGCTA | 0.0381
33 | GGTGCGAC | -0.251
34 | AACAGGCG | 0.167
35 | GAAGGCGC | 0.362
36 | ACAAGGAA | 0.263
37 | GTCAGGCA | 0.469
38 | TGAAGGCA | 0.483
39 | CAGGTACG | 0.409
40 | CATGTCGG | 0.222
41 | AGGCATGG | 0.229
42 | CGTTCCTC | 0.167
43 | CCTGTGTA | 0.357
44 | CCGTTAAG | -0.0319
45 | AATGAGGT | -0.0627
46 | ATTGCCAC | -0.0828
47 | ACAGCGGC | -0.112
48 | ATCAGGAT | -0.12
49 | ATGTAAAC | 0.414
50 | AGACTGTA | -0.109

Row | Sequence | PBM E-score
51 | CGCTAACG | -0.0607
52 | AGGACACG | 0.071
53 | CAAGGGGC | -0.148
54 | CTGAGGTC | -0.255
55 | CGGGGAAC | -0.0973
56 | CTGTAATA | 0.238
57 | ACTCCAGG | 0.0384
58 | CCTATTGA | 0.124
59 | CCGCGTAA | 0.336
60 | GTGCGATA | -0.123
61 | GCACTCCC | -0.112
62 | CGGTACGA | -0.155
63 | CCACTCGA | -0.0827
64 | ACAATTCC | -0.0244
65 | GTGCGGTA | -0.0948
66 | CTGCAGTC | -0.106
67 | TGGGCAAA | -0.0148
68 | CAGGCTCA | 0.392
69 | GCATGATA | 0.0933
70 | TCATTACA | 0.359
71 | TATGTAAA | 0.434
72 | GGGTAATA | 0.17
73 | GGTTTTAC | 0.154
74 | CGTAATAA | 0.288
75 | TAGCCAGA | -0.0655

Row | Sequence | PBM E-score
76 | CAATGTAC | 0.184
77 | ACGAAACT | -0.0505
78 | AATAGGTC | 0.0378
79 | ACAGTCAT | -0.0548
80 | TATACGAA | 0.0446
81 | CATGTCGA | 0.351
82 | CATGTAAG | 0.398
83 | TAAATGTA | 0.346
84 | CTCTACAC | 0.223
85 | GCCCAACA | 0.146
86 | CCCAAGGA | -0.0628
87 | AGGTACCG | 0.407
88 | ATGTAATG | 0.395
89 | AATACATG | 0.413
90 | ATAAGGCG | 0.0672
91 | ATCCATCA | -0.0789
92 | ATCAATGC | -0.189
93 | CAGGCTCC | 0.28
94 | AAACTGCA | -0.0533
95 | CCCATGGA | -0.187
96 | CTATGTTA | 0.329
97 | ATGGATTG | 0.0625
98 | GCAGGATA | -0.121
99 | ATGTAGGA | 0.158
100 | ACAACCAA | 0.00653

Row | Sequence | PBM E-score
101 | CTTCCCTA | -0.206
102 | CTAACTCC | -0.141
103 | CGCGTGTC | 0.196
104 | ACTGTGTC | 0.112
105 | ACAGGCGC | 0.371
106 | AGAGGTTA | 0.0342
107 | ACATTAGT | 0.187
108 | CATACACG | 0.316
109 | GCAAGACC | -0.0597
110 | AAAGGAAT | -0.0306
111 | CCTCTTGC | 0.0662
112 | CTAAGGCA | 0.452
113 | TGTGTAAA | 0.416
114 | CAAGGTAA | 0.258
115 | CCATCTAG | -0.0951
116 | CGCGCGTC | 0.0273
117 | AGGCAATA | 0.472
118 | GTCAGGGA | -0.339
119 | CCGGCGAC | -0.266
120 | ACACGATA | 0.345
121 | CGAGAGAG | -0.145
122 | CATGTTAC | 0.332
123 | ATCAAAAC | -0.118
124 | ATCACATG | 0.195
125 | CGTTAAAA | 0.151

Row | Sequence | PBM E-score
126 | CCCAGATC | -0.111
127 | CTAGGCTA | -0.18
128 | CCTACTCA | -0.046
129 | CGAGGCAA | 0.318
130 | AAGGCAGC | 0.276
131 | AAGATGTA | 0.194
132 | CTTAAGAC | -0.0312
133 | GGCGTGCA | -0.243
134 | ACTAGGCA | 0.425
135 | TAGTAATA | 0.182
136 | ATCAACTG | -0.0772
137 | CTACACTC | 0.0954
138 | AGGCACCT | 0.491
139 | GTTACGCA | 0.207
140 | AATGTAAC | 0.218
141 | CAACTGAG | 0.00667
142 | CAAGGACC | 0.0666
143 | ATTACAGC | 0.127
144 | AAACCTGG | 0.0922
145 | CATACAGC | -0.19
146 | CGTGTGTA | 0.349
147 | ATGTATTG | 0.303
148 | AAGGTAGA | -0.0631
149 | CCGTATAG | -0.208
150 | CGCCTAAC | 0.152

Row | Sequence | PBM E-score
151 | AGTGTAGA | 0.151
152 | AGCCTGAT | 0.183
153 | ATACACGA | 0.352
154 | CGGAAACA | 0.0963
155 | TGCAGCCA | -0.192
156 | AATTACAT | 0.419
157 | AGCACGCG | 0.17
158 | CCATACTC | -0.245
159 | GGAGGCCC | -0.266
160 | AATTTCCT | 0.364
161 | AAATTGGA | -0.0378
162 | AGGGTCCA | -0.297
163 | CGAGGCAG | -0.0696
164 | AGAAGGAT | 0.0925
165 | ATAAGATA | 0.0848
166 | ATTACGGG | -0.00149
167 | TACAAGCA | 0.284
168 | TAACGCAA | 0.2
169 | ACTAGGCC | -0.141
170 | CCCTGTTA | 0.12
171 | TACAGGGA | 0.0536
172 | GAAAGGAA | 0.29
